We go through 96 molecules from PubChem BioAssay AID1851 (National Center for Advancing Translational Sciences (NCATS), 2009).

Hit rate of the full screen: of about 16,000 compounds, about 5,700 (36%) were called active. Not shown: some 24% with an inconclusive outcome. Some of the results follow. A number with no mark means an inactive call. Calls follow the shape of the dose curve; as a rule, active = well fitted curve in the direction sought with a large enough effect; inconclusive = small, poorly fitted or top-dose-only effect, or effect the other way; inactive = no such curve, though single readings can be large or run the other way.
% is scaled to controls: 0 for no effect and ±100 for the full control effect.

Cytochrome P450 1A2 (Homo sapiens), sequence (P05177 whole entry, looked up): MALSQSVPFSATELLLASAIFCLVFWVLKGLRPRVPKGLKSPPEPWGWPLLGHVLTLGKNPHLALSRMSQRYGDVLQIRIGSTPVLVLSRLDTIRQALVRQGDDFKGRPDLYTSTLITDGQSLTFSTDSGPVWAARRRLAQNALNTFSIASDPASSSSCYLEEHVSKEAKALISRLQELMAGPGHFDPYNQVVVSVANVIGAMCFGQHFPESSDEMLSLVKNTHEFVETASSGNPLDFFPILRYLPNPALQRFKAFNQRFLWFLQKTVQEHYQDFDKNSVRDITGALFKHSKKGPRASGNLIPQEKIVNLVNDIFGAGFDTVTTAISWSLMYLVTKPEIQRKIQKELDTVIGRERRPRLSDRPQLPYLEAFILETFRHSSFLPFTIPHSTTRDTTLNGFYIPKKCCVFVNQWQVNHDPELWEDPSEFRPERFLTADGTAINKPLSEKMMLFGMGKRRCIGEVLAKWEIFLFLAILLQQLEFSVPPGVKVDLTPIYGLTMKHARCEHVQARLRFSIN

The test addresses Cytochrome P450 1A2 (Homo sapiens) (UniProt P05177). In words: Cytochrome panel assay with activity outcomes. The conditions noted are these: recombinant CYP, pro-luciferin dealkylation, luminescence, p450-cyp1a2; series mostly up to 57.1 µM.
Usually AC50 stands for the concentration giving half of the maximal activity seen. In the case of `COCC(=O)N1CCC2(CC1)CCN(C(=O)Nc1ccc(OC)cc1)CC2`, the AC50 result was “inactive”.

Turning to `C#CCn1c(=O)c2c(ncn2C)n(C)c1=O`, the AC50 entry is “inactive”.

`CCOc1ccc(/C(O)=C2/C(=O)C(=O)N(CCOCCO)C2c2cccnc2)cc1` (stereo unspecified): the AC50 result is “inactive”. Still for that read-out and setting: to `COc1ccc(-c2ccc(=O)n(CC(=O)Nc3nnc(C(C)C)s3)n2)cc1OC` belongs “inactive”. Same read-out and setting: to `C[C@]1(OC(=O)/C=C\c2ccccc2)C[C@@H](O)[C@@]2(O)C=CO[C@@H](O[C@H]3O[C@@H](CO)[C@@H](O)[C@@H](O)[C@@H]3O)[C@H]21` belongs “inactive”; to `Cc1nc2c(C#N)c(C)[nH]n2c(=O)c1Cc1ccccc1`, “inactive”.

In the case of `Cc1cc(C)c2nc3c(c([C@H](O)[C@@H]4CCCCN4)c2c1)CC/C3=C/c1ccc(Cl)cc1`, the activity, negative = inhibition is -20.6% [at 11.4 µM]. As for `O=C(c1cc(-c2ccc(Cl)cc2Cl)on1)N1CCN(C(=O)c2ccco2)CC1`, the AC50 is 15.8 µM (active). Still for that read-out and setting: to `CC(C)C[C@H]1C(=O)N2CCC[C@@H]2[C@]2(O)O[C@](NC(=O)[C@H]3C=C4c5cccc6[nH]c(Br)c(c56)C[C@H]4N(C)C3)(C(C)C)C(=O)N12` belongs “inactive”.

`COc1ccc(COC(=O)N/N=C2/C[C@@H](O)[C@@H](O)[C@@H]3[C@@H]4C(=O)N(c5cccc(Oc6ccccc6)c5)C(=O)[C@H]4CC[C@H]23)cc1`: the activity, negative = inhibition is 3.29% [at 11.4 µM].

With `COc1ccc(CNc2ncncc2-c2ccc(N(C)C)cc2)c(OC)c1`, the AC50 is 0.631 µM (active). Take `Cc1ccc(-c2ncccc2OC(=O)C23CC4CC(CC(C4)C2)C3)cc1`: the AC50 is 14.1 µM (active). The same measure, in the same setting: to `CC(C)C(C(=O)O)N1C(=O)/C(=C/C=C/c2ccco2)SC1=S` (stereo unspecified) belongs “inactive”; to `CC[C@]1(O)C[C@@H]2CN(CCc3c([nH]c4ccccc34)[C@](C(=O)OC)(c3cc4c(cc3OC)N(C=O)[C@H]3[C@@](O)(C(=O)OC)[C@H](C(=O)OC)[C@@]5(CC)C=CCN6CC[C@]43[C@H]65)C2)C1`, “inactive”; to `CC(=O)N1CCC2(CC1)CCN(C(c1ccccc1)c1ccccc1)CC2`, “inactive”. Regarding `CCN1CNC(=S)N(c2cc(C)ccc2C)C1`, the AC50 result was “inactive”. Same read-out and setting: to `Cc1ccc2c(c1)N(CCC(=O)NCC1CCCO1)C(=O)CO2` (stereo unspecified) belongs “inactive”. With `CCOc1ccc(CCNC(=O)C2CCN(S(=O)(=O)CC)CC2)cc1OCC`, the AC50 entry was “inactive”. With `CN(C)CCn1c(=O)n(Cc2ccco2)c(=O)c2c3c(sc21)CCCCC3`, the AC50 was 2.24 µM (active). Still for that read-out and setting: to `CCCc1nnc(NC(=O)CCC(=O)N2CCN(c3ccccn3)CC2)s1` belongs “inactive”; to `CC(C)(C)C(=O)OCOC(=O)[C@@H]1N2C(=O)[C@@H](NC(=O)[C@H](N)c3ccccc3)[C@H]2SC1(C)C`, “inactive”; to `FC(F)(F)c1ccccc1-n1ccnc1`, 0.251 µM (active). `Cc1ccc([N+](=O)[O-])cc1NC(=S)NC(=O)C(C)(C)C`: the AC50 is 0.2 µM (active). Take `CCOC(=O)c1sc(NC(=O)CSc2nc(C)cc(C)n2)c(C#N)c1C`: the AC50 is 10 µM (active). As to `COc1ccc([C@@H](Nc2ncccn2)c2cc3c(cc2O)OCO3)cc1`, the activity, negative = inhibition is -14.3% [at 2.29 µM]. In the case of `CS(=O)(=O)Nc1c(O)ccc2c1CCC[C@H]2C1=NCCN1`, the AC50 result was “inactive”. Still for that read-out and setting: to `O=C(CCCCn1c(=S)[nH]c2ccsc2c1=O)NCc1ccco1` belongs 1.26 µM (active); to `Cc1ccc(OCc2ccc(C(=O)Nc3nccs3)o2)cc1C`, 0.631 µM (active).

On to `CC(=O)OC[C@@H]1O[C@H](C/C=N\O[C@@H](C)CN2CCCc3nc(C)c(C)cc32)C=C[C@@H]1OC(C)=O`, for which the activity, negative = inhibition is -4.85% [at 11.4 µM].

In the case of `N#CC(CC(=O)O)=C(c1ccccc1)c1ccccc1`, the activity, negative = inhibition is -14.5% [at 2.29 µM].

For `CC(=O)N=c1sc(S(N)(=O)=O)nn1C`, the AC50 entry is “inactive”.

With `Cc1cccc(OCCn2c(-c3ccco3)nc3ccccc32)c1`, the AC50 was 1.58 µM (active). On the same count and under the same terms, to `c1ccc2c(CSCCc3ccncc3)cccc2c1` belongs 0.178 µM (active); to `CC(C)NC(=O)N1CC[C@@]2(CCCN(S(C)(=O)=O)C2)C1`, “inactive”; to `Clc1ccccc1-c1nc(-c2ccccc2)n[nH]1`, 1 µM (active). Same read-out and setting: to `CNC(=S)N1N=C(c2ccc(OC)cc2)CC1c1ccc(N(C)C)cc1` (stereo unspecified) belongs 10 µM (active); to `COc1ccc2c(c1)C(=O)N(CCc1ccc(S(=O)(=O)NC(=O)NC3CCCCC3)cc1)C(=O)C2(C)C`, “inactive”; to `Cn1c(=O)n(CCC(=O)O)c2ccccc21`, “inactive”. Same read-out and setting: to `Cc1cc(Cl)ccc1Oc1ncnc2oc(-c3ccccc3)cc12` belongs 3.16 µM (active); to `Cc1cc(=O)c2c(O)c(O)ccc2o1`, 12.6 µM (active).

With `O=C(c1cccs1)n1nc(-c2ccc(Cl)cc2)nc1NCc1ccco1`, the AC50 was 0.316 µM (active).

For the molecule `CCCCN1C(=O)CN(CCc2ccccc2)C(=O)C1c1ccc(OC)cc1` (stereo unspecified), the AC50 entry is “inactive”.

Consider `CCOC(=O)c1ccc(NC(=O)C2(c3ccc(OC)cc3)CCOCC2)cc1`, for which the AC50 entry is “inactive”. On the same count and under the same terms, to `O=C(Oc1ccccc1)N1CCC2(CCCN(c3ccc(-c4ccccc4)cc3)C2)CC1` belongs “inactive”; to `Cc1ccc(/C=C2\OC(=O)c3ccccc32)cc1`, 0.794 µM (active).

Regarding `O=c1c(-c2ccc(O)cc2)coc2cc(O)cc(O)c12`, the half-maximal activity concentration (AC50) was 5.01 µM (active). Turning to `COc1ccc2[nH]c(=O)c(NC(N)=S)nc2c1`, the AC50 was 3.55 µM (active). The same measure, in the same setting: to `CN(C)CC/C=C1\c2ccccc2COc2ccccc21` belongs 15.8 µM (active). The same measure, in the same setting: to `CCc1cc[n+](-c2nc3ccccc3nc2C(=C=[N-])C#N)cc1` belongs “inactive”.

Turning to `CO[C@H]1COC(=O)CCC[C@@H](C)[C@H](OC)COC(=O)[C@H]2CCCN2C(=O)C/C=C\[C@@H]1C`, the activity, negative = inhibition is -4.29% [at 11.4 µM]. Regarding `CC(=O)NN1C(=O)c2ccc(Oc3ccc([N+](=O)[O-])cc3)cc2C1=O`, the AC50 result is “inactive”. On the same count and under the same terms, to `CCN1CCN(c2nc3c(c(=O)[nH]c(=O)n3C)n2CCCSc2ncccn2)CC1` belongs “inactive”. The same measure, in the same setting: to `COc1ccc(C(=O)N2CCC3(CCCN(Cc4ccccc4OC)C3)CC2)cc1` belongs “inactive”; to `CC(C)(Oc1ccc(CCNC(=O)c2ccc(Cl)cc2)cc1)C(=O)O`, “inactive”.

On to `COc1cc2nc(N3CCN(C(=O)[C@@H]4CCCO4)CC3)nc(N)c2cc1OC`, for which the AC50 result was “inactive”. Take `O[C@]1(c2ccccc2)c2ccccc2NC2=NCCN21`: the activity, negative = inhibition was -14.8% [at 11.4 µM]. As for `Cc1cccc(Cn2cnc3c(NS(C)(=O)=O)c(C)c(C)cc32)c1`, the AC50 is 3.16 µM (active). The same measure, in the same setting: to `Cc1[nH]nc(-c2ccc(OCc3cnn(-c4ccccc4)c3)cc2O)c1Oc1ccccc1F` belongs 22.4 µM (active); to `COc1ccc(C(=O)N2CCC[C@@]3(CCN(Cc4cc(C(F)(F)F)cc(C(F)(F)F)c4)C3)C2)cc1`, “inactive”; to `Cn1cc(C(=O)c2ccc(Cl)cc2Cl)cc1C(=O)O`, “inactive”. `COc1ccc2[nH]cc(CCNc3ncnc4ccc(-c5ccc6c(c5)OCO6)cc34)c2c1`: the AC50 was 0.631 µM (active).

Consider `CCOc1nc(NCCc2ccc(OC)c(OC)c2)nc(NC(C)(C)CO)n1`, for which the AC50 was 5.01 µM (active). On the same count and under the same terms, to `CCCCCN(CCCCC)C(=O)[C@H](CCC(=O)O)NC(=O)c1ccc(Cl)c(Cl)c1` belongs “inactive”. As to `Cc1cc(NC(=O)Nc2ccc3c(ccn3C)c2)sn1`, the AC50 was 5.01 µM (active).

As for `C/C(=N/NC(=O)c1ccc(NC(=O)c2ccc(F)cc2)cc1)c1ccccc1`, the AC50 entry is “inactive”. Take `CCOC(=O)c1nnn(-c2nonc2N)c1-c1ccc(C)cc1`: the AC50 was 0.891 µM (active).

In the case of `CCOC(=O)N1CCC(NC(=O)CS(=O)(=O)Cc2nc(-c3cccc(OC)c3)oc2C)CC1`, the AC50 result was “inactive”. Still for that read-out and setting: to `Cc1ccc(NC(=S)/C(=C(\[O-])c2ccc(C)c([N+](=O)[O-])c2)[n+]2ccccc2)cc1C` belongs 14.1 µM (active); to `CCCCn1c(=N)n(CC(=O)c2ccco2)c2ccccc21`, 8.91 µM (active).

For the molecule `Cn1c(=O)cc(SCC(=O)NCCCN2CCOCC2)c2ccc(Cl)cc21`, the AC50 entry is “inactive”. On the same count and under the same terms, to `Cc1cccc(/C=N\Nc2cn[nH]c(=O)c2Cl)c1` belongs 5.01 µM (active); to `CC(C)COP(=O)(c1ccc(N(C)C)cc1)C(O)c1ccccc1F` (stereo unspecified), “inactive”.

Take `O=c1c(-c2ccc(F)c(F)c2)nc2cncnc2n1Cc1ccccc1Cl`: the AC50 was 5.01 µM (active). For `CC1CCCC(NC(=O)C2CCN(S(=O)(=O)N3CCC4(CC3)OCCO4)CC2)C1C` (stereo unspecified), the AC50 entry is “inactive”. The same measure, in the same setting: to `CN(C)Cc1ccccc1-c1nccc(N(C)C)n1` belongs 12.6 µM (active). For `O=C(c1cccc(F)c1)N1CCC[C@@]2(CCN(c3ccccc3)C2)C1`, the AC50 result was “inactive”.

Consider `CCCNc1c(F)c(F)c2c(C)c3ccccc3nc2c1F`, for which the AC50 is 0.708 µM (active).

On to `CN1CCN(c2ncc3nc(-c4cccs4)c(=O)n(-c4ccccc4)c3n2)CC1`, for which the AC50 is 3.16 µM (active). The same measure, in the same setting: to `O=C1CC(c2ccc(F)cc2)Cc2nc(NCC3CCCO3)ncc21` (stereo unspecified) belongs 22.4 µM (active); to `CN(C)CCO[C@](C)(c1ccccc1)c1ccccn1`, “inactive”; to `Cc1ccc(CNC(=O)C2CCC(=O)N2C2CCCCC2)cc1` (stereo unspecified), “inactive”.

In the case of `CC(=O)Nc1c(I)c(C(=O)N[C@H]2[C@@H](O)[C@H](O)[C@H](CO)O[C@@H]2O)c(I)c(N(C)C(C)=O)c1I`, the AC50 entry is “inactive”. Regarding `COc1cccc([C@@H]2Oc3ccc(OC)cc3/C(=N/O[C@@H](C)CN3CCCCc4nc(C)c(C)cc43)[C@@H]2O)c1`, the activity, negative = inhibition was -8.62% [at 11.4 µM]. `CC(C)CO/N=C1/C[C@@H](O)[C@@H](O)[C@@H]2[C@@H]3C(=O)N(Cc4ccc5c(c4)OCO5)C(=O)[C@H]3CC[C@@H]12`: the activity, negative = inhibition was -7.54% [at 11.4 µM]. Take `Cc1ccc(S(=O)(=O)NC(=O)OC23COCN2COC3)cc1`: the activity, negative = inhibition is 7.51% [at 11.4 µM]. For the molecule `Cc1cc(N)c2ccccc2[n+]1CCCCCCCCCC[n+]1c(C)cc(N)c2ccccc21`, the AC50 result was “inactive”. Regarding `O=C1c2cccc3c(Nc4ccccc4Cl)c([N+](=O)[O-])cc(c23)C(=O)N1CCO`, the AC50 was 1.78 µM (active). With `NC(=O)N[C@H]1NC(=O)NC1=O`, the AC50 result is “inactive”. Same read-out and setting: to `CCn1cc(C(=O)O)c(=O)c2cnc(N3CCNCC3)nc21` belongs “inactive”; to `O=C(Cc1ccccc1)N/N=C/c1ccccc1OCc1ccc(Cl)cc1`, 2.24 µM (active).

With `Cc1ccc(NC2=NC(c3ccccc3)n3c(nc(C)cc3=O)N2)c(C)c1` (stereo unspecified), the AC50 entry was “inactive”.

On to `O=C(NCCN1CCN(Cc2ccccc2)CC1)C1c2ccccc2C(=O)N2CCc3ccccc3C12` (stereo unspecified), for which the AC50 entry was “inactive”. The same measure, in the same setting: to `CN(C)c1ncc2nc(-c3cc(F)cc(F)c3)c(=O)n(CCC#N)c2n1` belongs “inactive”. On the same count and under the same terms, to `COc1ccc(C(=O)/C=C(/C)N(C)C)cc1` belongs 3.55 µM (active); to `OCCN(C=NC1=NN(c2cccc(C(F)(F)F)c2)CC1)CCO`, 2.82 µM (active); to `COc1ccc(CN2CCN(C(=O)CC(C)C)CC2)c(OC)c1OC`, “inactive”.
